From PubChem BioAssay AID463173 (ICCB-Longwood Screening Facility, Harvard Medical School, 2010)
The campaign covered roughly 52,000 compounds. About 4,300 (8.3%) were called active. Cut-off read from the data, not from the text of the source: active = survival mostly below about 52% (no sharp cut-off); inactive = mostly above about 56%. The full list was thinned out, with actives kept by preference.

System: DeltatarO mutant
Experiment: growth inhibition of S. aureus wild type versus tarO mutant, primary screen, teichoic acid synthesis inhibitors, RN4220, OD600 (AID 463173)
Settings: OD600, 18 h, hits give low values, screened at 18.75 µg/mL (by protocol)

SMILES | survival
O=C(NC1=NCCS1)c1ccccc1 | 101% (inactive)
O=C(CSc1c2c(nc3ccc(Cl)cc13)CCCC2)N1CCN(c2cccc(Cl)c2)CC1 | 51% (active)
Cc1c(Cl)cccc1-c1ccc(C(=O)Nc2ccc3oc(-c4cccnc4)nc3c2)o1 | 55% (inactive)
CCOC(=O)C1CCCN(C(=O)c2cc3c(Cl)nc4ccccc4c3s2)C1 (stereo not drawn) | 26% (active)
COc1ccc(S(=O)(=O)c2cc3cc(C(C)(C)C)cc(O)c3oc2=O)cc1 | 26% (active)
Cc1cccc(OCC(=O)Nc2cccc3cccnc23)c1C | 60% (active)
Cc1ccc(C)c(N2CCN(Cc3csc(C)c3)CC2)c1 | 119% (inactive)
COC(=O)c1nc2n(n1)C(c1cc(OC)ccc1OC)C(C(=O)Nc1ccc(C)cc1C)=C(C)N2 (stereo not drawn) | 79% (inactive)
Cc1nn(C(C)(C)C)c(OC(=O)c2cccc(F)c2)c1Sc1ccccc1 | 24% (active)
CCOC(=O)c1cc(-c2ccc(C)cc2)nn1Cc1ccccc1 | -12% (active)
Cc1nc2nc(SCC(=O)NC3CCC(C)CC3)nn2c(C)c1Cc1ccccc1Cl (stereo not drawn) | 83% (inactive)
O=C(COc1ccc2oc3c(c2c1)CCCC3)Nc1cccc(Br)c1 | 27% (active)
Cc1cc(C)c(NC(=O)Cn2cnc3c(oc4ccccc43)c2=O)c(C)c1 | 69% (inactive)
CCOC(=O)c1c(S(=O)(=O)N2CCN(c3cccc(C(F)(F)F)c3)CC2)c(C)n(C)c1C | 116% (inactive)
CCn1c2ccccc2c2cc(CN3CCN(Cc4ccccc4F)CC3)ccc21 | 7% (active)
O=C(NCCCN1CCN(c2ccccc2)CC1)c1nnc(Cc2c(F)cccc2Cl)o1 | 71% (inactive)
CSc1nnc(COc2ccc(Br)cc2)n1Cc1ccccc1 | 97% (inactive)
CCSc1nsc(NC(=O)Nc2cccc(OC)c2)n1 | 96% (inactive)
COc1ccc(OC)c(NC(=O)C2CCN(S(=O)(=O)c3ccc4c(c3)CCCC(=O)N4)CC2)c1 | 88% (inactive)
CCN(c1ccccc1)S(=O)(=O)c1cc(C(=O)Nc2ccc(Br)cc2)ccc1F | 6% (active)
CCC(C)NC(=O)CCC(=O)N1Cc2ccccc2Oc2ncccc21 (stereo not drawn) | 117% (inactive)
CC(CCc1ccccc1)NC(=O)CSc1n[nH]c(-c2ccccc2Cl)n1 (stereo not drawn) | 54% (inactive)
CC1CCN(c2nc3c(S(=O)(=O)c4cccc(Cl)c4)nnn3c3ccsc23)CC1 | 81% (inactive)
COc1cc(C)ccc1OCCn1c(-c2ccc(Cl)cc2)nc2ccccc2c1=O | 62% (inactive)

SMILES | survival
COc1cc(NC(=O)CC2C(=O)N(c3ccc(Cl)cc3)C(=O)N2Cc2cccs2)cc(OC)c1 (stereo not drawn) | 85% (inactive)
Cc1c(CNC2CCCCC2)c(C(=O)O)c(C)n1Cc1ccccc1F | 88% (inactive)
O=C(Nc1ccc(Br)cc1)C1CCCN1S(=O)(=O)c1ccc(F)cc1 (stereo not drawn) | 66% (inactive)
CCC1CCCCN1C(=O)CSc1nc2c([nH]c3ccccc32)c(=O)n1-c1cccc(OC)c1 (stereo not drawn) | 66% (inactive)
CCC(C)NC(=O)c1ccc2c(c1)N(Cc1ccccc1)C(=O)c1ccccc1S2 (stereo not drawn) | 92% (inactive)
COc1ccc(CNC(=O)c2ccc(CSc3nc4ccncc4n3Cc3ccccc3F)cc2)cc1 | 62% (inactive)
COc1ccc(NC(=O)CC(C)S(=O)(=O)c2cc3c(cc2C)NC(=O)CO3)cc1OC (stereo not drawn) | 88% (inactive)
COc1cccc(C(=O)c2cn(CC(=O)Nc3ccc4c(c3)OCCO4)c3nc(C)ccc3c2=O)c1 | 68% (inactive)
COc1cc(NC(=O)C(CC(C)C)N2Cc3ccccc3C2=O)cc(OC)c1 (stereo not drawn) | 108% (inactive)
Cc1cccc(N2CCN(C(=O)c3cccn4c(=O)c5cc(Cl)ccc5nc34)CC2C)c1 (stereo not drawn) | 66% (inactive)
Cc1ccccc1CCNC(=O)C1CCN(c2nc3ccccc3nc2C(F)(F)F)CC1 | 72% (inactive)
CCCSc1ncc(Cl)c(C(=O)N(Cc2ccc(Cl)cc2)Cc2ccco2)n1 | 39% (active)
CCOC(=O)C1CCC(CN(Cc2c(Cl)cccc2Cl)S(=O)(=O)c2ccc(Cl)cc2)CC1 (stereo not drawn) | 81% (inactive)
COc1ccccc1-c1cc(C(=O)NCc2ccccc2)c2c(-c3ccc(C)cc3)[nH]nc2n1 | 80% (inactive)
CCOC(=O)N1CCc2c(sc3c2c(=O)n(CCc2ccccc2)c(=O)n3Cc2c(F)cccc2Cl)C1 | 85% (inactive)
Cc1ccc(CCNC(=O)c2ccc(CS(=O)(=O)Cc3ccccc3F)o2)cc1 | 72% (inactive)
COCCOC(=O)c1c(C)oc2c1cc(NS(=O)(=O)c1ccc(Cl)c(C)c1)c1ccccc12 | 44% (active)
COc1ccc(OC)c(NC(=O)CSc2ccc(-c3sc(C)nc3C)nn2)c1 | 83% (inactive)
COc1ccc(-c2noc(-c3ccc(NCC4CCCO4)c([N+](=O)[O-])c3)n2)cc1 (stereo not drawn) | 42% (active)
Cc1ccc(-c2nnn3c2nc(N2CCC(C)CC2)c2ccccc23)cc1 | -6% (active)
CCCCNC(=O)c1ccc2c(=O)n(-c3ccccc3)c(=O)[nH]c2c1 | 80% (inactive)
CCCCN(Cc1ccccc1)S(=O)(=O)c1ccc2c(c1)CC(C)N2C(=O)CC (stereo not drawn) | 99% (inactive)
Cc1ccccc1Cn1c(=O)n(CCCCC(=O)NCCc2ccccc2)c(=O)c2ccccc21 | 83% (inactive)
O=C(Nc1ccccc1C(F)(F)F)N1CCC2(CC1)Oc1ccccc1C(=O)N2Cc1ccccc1F | 67% (inactive)

SMILES | survival
Cc1ccc(N2CCN(c3nc4ccc(C(=O)c5ccccc5)cc4n4cnnc34)CC2)c(C)c1 | 82% (inactive)
Cc1ccc(C(=O)Nc2ccccc2)cc1S(=O)(=O)Nc1ccc(Br)cc1 | 6% (active)
Cn1c(=O)c2c(-c3ccccc3Br)n(CCc3ccccc3)cc2n(C)c1=O | 45% (active)
CCOc1ccc(C(=O)NCC(c2ccc3c(c2)OCO3)N2CCN(c3ccc(F)cc3)CC2)cc1 (stereo not drawn) | 87% (inactive)
Cc1cccc(C)c1Nc1c(-c2ccsc2)nc2ccc(Cl)cn12 | 80% (inactive)
Cc1cc(C)cc(OCC(=O)Nc2nc3c(s2)CC(C(C)(C)C)CC3)c1 (stereo not drawn) | 107% (inactive)
Cc1csc2nc(COC(=O)c3ccc(F)cc3)cc(=O)n12 | 72% (inactive)
CCOC(=O)c1ccc(NC(=O)CC(C)n2nc(C)cc2C)cc1 (stereo not drawn) | 124% (inactive)
Cc1cc(SCC(=O)Nc2ccc(Cl)cc2)nc2ccccc12 | 65% (inactive)
CS(=O)(=O)N1CCC(N2CCN(Cc3ccccc3)C(=O)C2=O)CC1 | 91% (inactive)
O=C(O)c1ccccc1SC1CC(=O)N(c2ccc(N3CCCCC3)cc2)C1=O (stereo not drawn) | 90% (inactive)
COc1ccc(-c2cn3c(n2)sc2cc(C(=O)NCc4cccs4)ccc23)cc1 | 55% (active)
COc1cccc(C(=O)Nc2c3c(nn2-c2ccc(C)cc2C)CS(=O)(=O)C3)c1OC | 116% (inactive)
CC1CCc2c(sc3nnn(Cc4cccc(C(=O)OC(C)C)c4)c(=O)c23)C1 (stereo not drawn) | 78% (inactive)
COc1ccc(Br)cc1C(=O)Nc1ccc2oc(-c3cccnc3)nc2c1 | 117% (inactive)
Cc1ccc(Cn2cc(C(=O)c3ccc4c(c3)OCO4)c(=O)c3cc(C)ccc32)cc1 | 59% (inactive)
Cc1oc2ncnc(N3CCOCC3)c2c1C(=O)N1CCN(c2cccc(C(F)(F)F)c2)CC1 | -5% (active)
CCc1ccc(NC(=O)CCCc2nc(-c3ccco3)no2)cc1 | 81% (inactive)
COc1cccc(NC(=O)c2c(-c3ccc(C)cc3)nnc3ccccc23)c1 | 78% (inactive)
O=S(=O)(Nc1ccc(-c2ccc(N3CCCC3)nn2)cc1)c1cc(F)ccc1F | 96% (inactive)
CC(=O)N1CCc2cc(S(=O)(=O)C(C)CC(=O)Nc3ccc(Br)c(C)c3)ccc21 (stereo not drawn) | -5% (active)
Cc1ccc2nc(N3CCN(c4ccccc4)CC3)c3nnnn3c2c1 | 88% (inactive)
CC(=O)Nc1cc(-c2nc3cc(Cl)ccc3o2)ccc1C | 51% (inactive)
O=C(NCc1ccc(Cl)cc1)C1CCCN(C(=O)c2cnn(-c3ccc(F)cc3)c2-n2cccc2)C1 (stereo not drawn) | 73% (inactive)

SMILES | survival
CCOC(=O)c1ccc(NC(=O)CSc2c(C(C)C)cnc3c2c(=O)n(C)c(=O)n3C)cc1 | 107% (inactive)
Cc1ccc(CNC(=O)CSc2nc3ccsc3c(=O)n2-c2ccc(C(=O)O)cc2)cc1 | 95% (inactive)
CCC(Cn1nnc2ccccc2c1=O)NC(=O)Nc1ccc(C)cc1 (stereo not drawn) | 55% (inactive)
Cc1ccc(CNC(=O)CCS(=O)(=O)c2ccc3c(c2)CC(C)N3C(=O)C2CC2)cc1 (stereo not drawn) | 91% (inactive)
Cn1c(=O)c2sccc2n2c(CCC(=O)N3CCN(c4cccc(Cl)c4)CC3)nnc12 | 193% (inactive)
Cn1nnnc1SCCCNCc1ccc(-c2ccc(F)c(Cl)c2)o1 | 82% (inactive)
O=C(Cc1ccc(Cl)cc1)NCCN1CCOCC1 | 91% (inactive)
CC1(C)CC(=O)C(C=NCCCN2CCCC2=O)=C(O)C1 | 94% (inactive)
C=CCNC1CCS(=O)(=O)C1 (stereo not drawn) | 98% (inactive)
CCc1ccc(NC(=O)C2(c3cccs3)CCOCC2)cc1 | 73% (inactive)
COc1ccc(C(=O)/C=C/c2cn(CC(O)CN(CC(C)C)CC(C)C)c3ccccc23)cc1 (stereo not drawn) | 58% (inactive)
Cc1nnc(NC(=O)CSc2nc3c([nH]c4ccccc43)c(=O)n2-c2ccc(Cl)cc2)s1 | 73% (inactive)
N=c1n(CCN2CCCCC2)c2ccccc2n1CC(O)c1ccc2c(c1)OCO2 (stereo not drawn) | 83% (inactive)
COc1ccc(NC(=O)c2csc3c2CCCCC3)cc1 | 70% (inactive)
COC(=O)C1CC(=O)N(c2ccccc2)C1 (stereo not drawn) | 72% (inactive)
CCN(C1CCCCC1)S(=O)(=O)c1ccc(S(=O)(=O)NC2CC2)cc1 | 90% (inactive)
CCCCCn1c(=O)[nH]c2cc(C(=O)N3CCN(c4ccccc4)CC3)ccc2c1=O | 68% (inactive)
O=S(=O)(c1ccccc1)n1nc(-c2ccco2)nc1NCc1ccccc1 | 71% (inactive)
Cc1ccc(-n2c(-c3ccc(Br)cc3)nc3c(cnn3-c3ccccc3)c2=O)cc1 | 39% (active)
CC(C)(C)OC(=O)N1CCC(c2c(C(=O)N3CCN(c4ccccn4)CC3)cnn2-c2ccc(F)cc2F)CC1 | 79% (inactive)
CC(C)C(c1nnnn1C1CCCC1)N1CCN(C(=O)c2ccco2)CC1 (stereo not drawn) | 86% (inactive)
